Measurements reported in the supplement of paper PMC11732987, “Enantioselective OTUD7B fragment discovery through chemoproteomics screening and high-throughput optimisation” (Communications Chemistry, 2025).
A number with no mark means an inactive call.

Tests used:
Experiment in all cases: log2 ratio of Biotin-Ahx-Ub-VS probe labelling (fragment/DMSO); higher = less target engagement (more negative = stronger competition), active = hit call of the paper (q ≤ 0.05, log2 ratio ≤ -1)
Details in all cases: compound concentration: 200 uM; treatment time: 3 h
[1] = molecular target: T1, OTUD6B (UniProt Q8N6M0)
T1 sequence (whole entry): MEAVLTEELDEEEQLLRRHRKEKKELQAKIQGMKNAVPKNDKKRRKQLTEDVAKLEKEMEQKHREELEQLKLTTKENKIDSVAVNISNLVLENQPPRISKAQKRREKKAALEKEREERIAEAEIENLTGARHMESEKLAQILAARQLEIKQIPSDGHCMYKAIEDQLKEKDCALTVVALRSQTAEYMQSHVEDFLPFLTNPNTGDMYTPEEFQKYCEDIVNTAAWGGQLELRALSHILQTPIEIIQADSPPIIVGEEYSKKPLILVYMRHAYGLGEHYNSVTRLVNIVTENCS
In short: (§1)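 Fragment (200 µM) or vehicle was incubated for 3 h with triplicate HEK293T lysate samples of 495 µg, which were then treated with Biotin-Ahx-Ub-VS at 0.5 µM final for 1 h. Labelled DUBs were enriched on NeutrAvidin, digested with LysC and trypsin, and analysed by diaPASEF LC-MS/MS. Values are average log2 fragment/vehicle ratios from an unpaired t-test on global-median-normalised Spectronaut label-free quantities, using proteins with ≥2 unique peptides.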

[2] = molecular target: T2, OTUD7B (UniProt Q6GQQ9)
T2 sequence (whole entry): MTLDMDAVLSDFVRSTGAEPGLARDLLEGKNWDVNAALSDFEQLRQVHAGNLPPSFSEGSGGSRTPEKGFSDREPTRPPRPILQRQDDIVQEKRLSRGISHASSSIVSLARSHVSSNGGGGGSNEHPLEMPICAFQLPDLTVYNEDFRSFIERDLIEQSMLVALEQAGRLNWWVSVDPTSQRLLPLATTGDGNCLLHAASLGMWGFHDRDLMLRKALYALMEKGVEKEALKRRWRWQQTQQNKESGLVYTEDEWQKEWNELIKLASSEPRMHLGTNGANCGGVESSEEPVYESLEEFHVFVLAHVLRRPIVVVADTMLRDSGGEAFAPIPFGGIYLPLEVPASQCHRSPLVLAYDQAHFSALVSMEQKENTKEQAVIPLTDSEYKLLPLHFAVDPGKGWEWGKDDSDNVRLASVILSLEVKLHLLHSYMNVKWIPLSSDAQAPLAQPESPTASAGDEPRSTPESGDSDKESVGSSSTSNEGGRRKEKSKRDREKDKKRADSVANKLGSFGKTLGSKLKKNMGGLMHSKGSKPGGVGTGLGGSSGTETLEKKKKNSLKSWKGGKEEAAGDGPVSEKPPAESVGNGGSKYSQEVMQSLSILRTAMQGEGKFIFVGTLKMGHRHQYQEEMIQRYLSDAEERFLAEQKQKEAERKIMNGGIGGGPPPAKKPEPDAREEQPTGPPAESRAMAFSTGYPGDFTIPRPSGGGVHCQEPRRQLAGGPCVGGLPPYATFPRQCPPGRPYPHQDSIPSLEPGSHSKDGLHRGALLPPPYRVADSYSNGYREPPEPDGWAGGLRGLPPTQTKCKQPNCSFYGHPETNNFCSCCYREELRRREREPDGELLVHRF
In short: as §1

[3] = molecular target: PRPF8 (UniProt Q6P2Q9)
In short: as §1

[4] = molecular target: T3, PSMD7 (UniProt P51665)
T3 sequence (whole entry): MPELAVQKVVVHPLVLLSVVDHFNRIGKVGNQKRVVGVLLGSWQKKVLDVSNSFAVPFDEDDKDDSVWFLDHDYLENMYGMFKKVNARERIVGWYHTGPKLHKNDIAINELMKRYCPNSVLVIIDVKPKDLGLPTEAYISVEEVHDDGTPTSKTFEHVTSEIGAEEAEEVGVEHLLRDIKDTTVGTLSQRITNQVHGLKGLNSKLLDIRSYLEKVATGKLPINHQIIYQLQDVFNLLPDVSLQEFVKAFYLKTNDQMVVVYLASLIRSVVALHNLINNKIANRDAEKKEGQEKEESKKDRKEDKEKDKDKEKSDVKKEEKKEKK
In short: as §1

[5] = molecular target: UCHL1 (UniProt P09936)
In short: as §1

[6] = molecular target: T4, UCHL3 (UniProt P15374)
T4 sequence (whole entry): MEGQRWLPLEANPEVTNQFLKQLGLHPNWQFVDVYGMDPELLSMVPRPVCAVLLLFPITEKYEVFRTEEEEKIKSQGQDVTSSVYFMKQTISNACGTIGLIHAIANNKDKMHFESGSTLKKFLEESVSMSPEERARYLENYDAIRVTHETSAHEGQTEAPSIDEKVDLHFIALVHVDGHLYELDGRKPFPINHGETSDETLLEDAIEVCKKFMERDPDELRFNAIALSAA
In short: as §1

[7] = molecular target: T5, UCHL5 (UniProt Q9Y5K5)
T5 sequence (whole entry): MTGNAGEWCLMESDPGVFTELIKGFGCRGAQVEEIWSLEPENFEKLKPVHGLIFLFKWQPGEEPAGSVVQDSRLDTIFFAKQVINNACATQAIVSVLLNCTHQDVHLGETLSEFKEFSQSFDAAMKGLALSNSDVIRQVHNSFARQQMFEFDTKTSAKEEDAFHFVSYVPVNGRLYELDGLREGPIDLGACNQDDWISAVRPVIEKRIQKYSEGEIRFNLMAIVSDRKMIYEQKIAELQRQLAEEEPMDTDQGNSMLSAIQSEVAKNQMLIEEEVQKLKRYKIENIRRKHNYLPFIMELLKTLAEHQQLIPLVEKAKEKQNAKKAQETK
In short: as §1

[8] = molecular target: USP10 (UniProt Q14694)
In short: as §1

[9] = molecular target: T6, USP15 (UniProt Q9Y4E8)
T6 sequence (whole entry): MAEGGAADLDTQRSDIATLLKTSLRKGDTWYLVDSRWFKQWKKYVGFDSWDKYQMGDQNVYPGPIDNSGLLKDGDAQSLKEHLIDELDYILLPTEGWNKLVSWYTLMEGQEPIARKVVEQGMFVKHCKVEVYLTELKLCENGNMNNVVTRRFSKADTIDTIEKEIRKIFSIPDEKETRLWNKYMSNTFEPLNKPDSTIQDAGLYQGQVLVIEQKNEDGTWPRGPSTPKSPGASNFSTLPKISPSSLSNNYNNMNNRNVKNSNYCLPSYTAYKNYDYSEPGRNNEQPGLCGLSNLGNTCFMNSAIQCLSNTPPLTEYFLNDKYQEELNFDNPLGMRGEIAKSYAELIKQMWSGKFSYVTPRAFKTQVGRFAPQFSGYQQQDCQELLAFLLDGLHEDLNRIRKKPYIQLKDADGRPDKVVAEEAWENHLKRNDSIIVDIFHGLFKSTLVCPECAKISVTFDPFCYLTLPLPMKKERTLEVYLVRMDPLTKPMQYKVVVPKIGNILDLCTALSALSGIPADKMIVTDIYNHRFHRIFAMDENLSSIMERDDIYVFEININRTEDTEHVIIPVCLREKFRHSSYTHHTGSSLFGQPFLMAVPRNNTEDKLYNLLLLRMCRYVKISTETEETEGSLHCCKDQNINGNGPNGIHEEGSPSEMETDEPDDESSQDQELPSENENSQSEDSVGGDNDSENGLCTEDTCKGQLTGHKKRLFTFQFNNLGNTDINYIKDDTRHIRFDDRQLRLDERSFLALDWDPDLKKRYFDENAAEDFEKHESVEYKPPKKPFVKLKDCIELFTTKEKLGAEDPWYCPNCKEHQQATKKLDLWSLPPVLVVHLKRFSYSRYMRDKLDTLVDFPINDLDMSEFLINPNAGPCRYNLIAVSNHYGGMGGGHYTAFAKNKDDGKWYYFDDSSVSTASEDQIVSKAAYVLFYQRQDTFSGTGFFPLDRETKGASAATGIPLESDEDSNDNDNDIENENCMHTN
In short: as §1

[10] = molecular target: USP16 (UniProt Q9Y5T5)
In short: as §1

Chain of USP16 (Q9Y5T5 whole entry, looked up): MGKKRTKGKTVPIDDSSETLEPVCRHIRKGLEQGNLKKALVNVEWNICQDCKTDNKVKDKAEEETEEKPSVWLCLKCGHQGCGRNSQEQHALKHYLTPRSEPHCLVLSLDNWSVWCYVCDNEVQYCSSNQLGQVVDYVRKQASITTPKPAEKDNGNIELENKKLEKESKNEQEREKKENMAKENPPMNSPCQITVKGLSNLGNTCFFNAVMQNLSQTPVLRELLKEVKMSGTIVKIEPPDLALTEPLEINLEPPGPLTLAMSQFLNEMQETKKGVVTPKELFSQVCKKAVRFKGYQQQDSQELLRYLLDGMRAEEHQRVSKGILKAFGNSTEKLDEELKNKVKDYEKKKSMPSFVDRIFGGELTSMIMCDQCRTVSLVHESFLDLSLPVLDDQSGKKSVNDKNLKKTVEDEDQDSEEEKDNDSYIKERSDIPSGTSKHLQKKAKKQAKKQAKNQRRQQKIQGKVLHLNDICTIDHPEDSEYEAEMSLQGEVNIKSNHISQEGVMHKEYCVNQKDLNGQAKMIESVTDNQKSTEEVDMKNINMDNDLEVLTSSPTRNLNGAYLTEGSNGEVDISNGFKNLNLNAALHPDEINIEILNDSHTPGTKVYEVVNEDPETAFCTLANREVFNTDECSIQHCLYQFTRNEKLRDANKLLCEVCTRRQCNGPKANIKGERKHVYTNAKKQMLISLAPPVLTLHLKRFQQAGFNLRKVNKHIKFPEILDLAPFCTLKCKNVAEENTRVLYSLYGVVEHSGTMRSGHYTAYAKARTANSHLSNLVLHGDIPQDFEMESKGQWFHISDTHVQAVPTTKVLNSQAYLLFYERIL
Chain of USP10 (Q14694 whole entry): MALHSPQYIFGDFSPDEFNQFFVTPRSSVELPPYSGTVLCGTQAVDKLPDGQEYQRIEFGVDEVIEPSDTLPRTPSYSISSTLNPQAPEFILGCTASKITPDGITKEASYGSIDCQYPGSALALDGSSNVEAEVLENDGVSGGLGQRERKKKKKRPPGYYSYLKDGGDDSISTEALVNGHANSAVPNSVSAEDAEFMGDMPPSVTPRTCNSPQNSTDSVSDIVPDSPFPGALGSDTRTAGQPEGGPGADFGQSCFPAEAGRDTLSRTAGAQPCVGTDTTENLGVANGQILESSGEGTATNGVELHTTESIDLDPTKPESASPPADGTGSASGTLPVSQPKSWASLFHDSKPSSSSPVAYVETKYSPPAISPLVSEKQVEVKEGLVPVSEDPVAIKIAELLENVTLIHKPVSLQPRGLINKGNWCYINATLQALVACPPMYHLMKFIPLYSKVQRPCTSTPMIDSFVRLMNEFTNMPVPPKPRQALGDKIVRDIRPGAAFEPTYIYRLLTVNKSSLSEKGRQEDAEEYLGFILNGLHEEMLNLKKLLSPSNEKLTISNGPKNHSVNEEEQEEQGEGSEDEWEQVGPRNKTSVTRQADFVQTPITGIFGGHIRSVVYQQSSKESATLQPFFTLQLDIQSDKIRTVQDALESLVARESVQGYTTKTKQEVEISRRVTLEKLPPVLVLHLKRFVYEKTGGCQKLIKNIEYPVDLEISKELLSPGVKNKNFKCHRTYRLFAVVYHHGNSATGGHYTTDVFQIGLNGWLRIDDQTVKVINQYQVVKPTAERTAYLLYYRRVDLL
Chain of UCHL1 (P09936 whole entry, looked up): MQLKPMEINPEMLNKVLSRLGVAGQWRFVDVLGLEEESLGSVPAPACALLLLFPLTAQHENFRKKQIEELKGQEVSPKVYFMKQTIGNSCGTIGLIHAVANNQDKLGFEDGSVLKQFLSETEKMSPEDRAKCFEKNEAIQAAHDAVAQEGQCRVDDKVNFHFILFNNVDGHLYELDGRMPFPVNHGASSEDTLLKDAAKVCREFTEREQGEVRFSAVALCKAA

O=C(CCl)N1CCOC2(CCC2)CC1
log2 ratio of Biotin-Ahx-Ub-VS probe labelling [1]: -0.0124 | log2 ratio of Biotin-Ahx-Ub-VS probe labelling [2]: -0.961 | log2 ratio of Biotin-Ahx-Ub-VS probe labelling [3]: -0.071 | log2 ratio of Biotin-Ahx-Ub-VS probe labelling [4]: -0.283 | log2 ratio of Biotin-Ahx-Ub-VS probe labelling [5]: -1.35 (active) | log2 ratio of Biotin-Ahx-Ub-VS probe labelling [6]: 0.146 | log2 ratio of Biotin-Ahx-Ub-VS probe labelling [7]: -0.0451 | log2 ratio of Biotin-Ahx-Ub-VS probe labelling [8]: -0.118 | log2 ratio of Biotin-Ahx-Ub-VS probe labelling [9]: -0.447 | log2 ratio of Biotin-Ahx-Ub-VS probe labelling [10]: 0.117
